High-throughput results (PubChem BioAssay)
ELG1 DNA repair – ELG1-dependent DNA repair inhibition. HEK293T ELG1-luciferase reporter, luminescence, 16 h; DNA damage induced by 5-fluorouridine. 330,000 compounds, 2.3% hits. Potency, µM (series often up to 46.1 µM), hits mostly inhibitors; note: nearly all actives have a fitted effect of over 55% in size
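Luminescence from the luciferase reporter, measured 30 min after ONE-Glo reagent at room temperature, was the read-out. Beforehand, 2,000 cells per well were exposed for 16 hr at 37 °C to 5-fluorouridine together with compound or vehicle.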
RORgamma inh – inhibitors of mouse ROR gamma transcriptional activity. P51450. AID 2551. Drosophila S2 Gal4-RORgamma UAS-luciferase reporter, 20 h. 310,000 compounds, 5.4% hits. Potency, µM (highest dose often 53.6 µM), hits mostly inhibitors; note: nearly all actives have a fitted effect of over 60% in size
Target sequence (P51450 whole entry, looked up, the tested form may be a part): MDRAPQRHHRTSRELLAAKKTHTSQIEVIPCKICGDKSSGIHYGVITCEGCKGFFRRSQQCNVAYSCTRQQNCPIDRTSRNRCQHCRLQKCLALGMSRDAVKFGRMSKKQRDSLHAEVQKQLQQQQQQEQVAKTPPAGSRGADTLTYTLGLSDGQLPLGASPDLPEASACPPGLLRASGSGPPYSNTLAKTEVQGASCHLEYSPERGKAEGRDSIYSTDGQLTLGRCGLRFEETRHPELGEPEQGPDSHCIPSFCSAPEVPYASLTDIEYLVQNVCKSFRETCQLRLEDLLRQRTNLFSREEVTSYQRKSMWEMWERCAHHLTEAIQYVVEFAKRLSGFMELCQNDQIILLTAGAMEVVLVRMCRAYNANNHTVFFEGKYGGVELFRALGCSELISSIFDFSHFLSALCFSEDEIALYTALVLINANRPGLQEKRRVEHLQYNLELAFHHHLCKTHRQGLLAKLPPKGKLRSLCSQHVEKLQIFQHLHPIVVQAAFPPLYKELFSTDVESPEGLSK
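Luminescence from a UAS-regulated Photinus luciferase reporter in stably transfected Drosophila Schneider cells is measured; decreased signal marks ROR gamma inhibition. Fusion expression is induced by 700 uM copper sulfate for 20 hr.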
Gal4-VP16 FLuc – inhibits Gal4-VP16 luciferase reporter, ROR gamma counter-screen; AID 2546; Potency, µM (titrated, usually from 53.6 µM), actives largely listed as inhibitors; 310,000 compounds, 3.5% hits; Drosophila S2 Gal4-VP16 UAS-luciferase, luminescence, 20 h;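 note: Gal4-VP16 expression switched on by copper sulfate through the metallothionein promoter; nearly all actives have a fitted effect of over 50% in size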
TDP1 cell CPT – growth inhibition of DT40 Tdp1-/-;hTDP1 cells with camptothecin (screen for TDP1 inhibitors). Potency, µM (highest dose often 46.2 µM), usual class: inhibitors. 420,000 compounds, 12% hits. chicken DT40 Tdp1-/-;hTDP1 cells + 20 nM CPT, ATP luminescence, 48 h; note: nearly all actives have a fitted effect of over 55% in size
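Chicken DT40 Tdp1-/- cells complemented with human TDP1, 400 cells/well, exposed to compounds plus 20 nM camptothecin for at least 48 h at 37 C; viability read as ATP content by CellTiter-Glo luminescence.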
IL-1B inflam inh – blocks inflammasome-driven IL-1 beta release; THP-1 LPS/ATP IL-1B secretion, AlphaLISA, 16 h; stronger effect = lower value; activity change, % at 57.5 µM; 360,000 compounds, 4.7% hits; in the data active = activity change below about -50%; inconclusive = mostly about -30% to -49%
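THP-1 cells pretreated 1 hr with compounds (up to 57.5 uM final), then stimulated with LPS (250 ng/mL final) plus ATP (1.25 mM final); secreted IL-1B measured by AlphaLISA after 16 hr, decreased signal indicating inhibition.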
TDP1 cell noCPT – qHTS for Inhibitors of human tyrosyl-DNA phosphodiesterase 1 (TDP1): qHTS in cells in absence of CPT. Potency, µM (titrated, usually from 46.2 µM), actives largely listed as inhibitors. DT40 Tdp1-/- hTDP1 cells, no CPT, ATP luminescence, 48 h. 420,000 compounds, 15% hits; note: nearly all actives have a fitted effect of over 55% in size
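Growth of hTDP1-complemented DT40 Tdp1-knockout cells is measured by ATP luminescence after at least 48 hr compound exposure at 37 °C, with DMSO substituting for the 20 nM CPT used in the parallel screen.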
Numbers stand for hits; [ ] = dose if it differs, or a comment. Hits are enriched below; roughly 21% of the tested compounds scored in any of these assays. Unless noted, calls come from the whole dose curve; as a rule, active = well fitted curve in the direction sought with a large enough effect; inconclusive = small, poorly fitted or top-dose-only effect, or another doubt; inactive = no such curve, though single readings can be large; an effect the other way counts as inactive or inconclusive.

For COc1ccc(-c2nc3ccccc3s2)cc1NC(=O)c1cc2ccccc2o1 the results were TDP1 cell CPT inactive and TDP1 cell noCPT inactive.
For O=C(CN1CCN(c2cccc(Cl)c2)CC1)Nc1ccc([N+](=O)[O-])cc1C(=O)Nc1ccccc1F the results were ELG1 DNA repair 14.6µM, RORgamma inh inactive, Gal4-VP16 FLuc inactive, TDP1 cell CPT inconclusive, IL-1B inflam inh inactive and TDP1 cell noCPT 23.1µM.
For CCOc1ccccc1OCC(=O)NCc1ccco1 the results were ELG1 DNA repair inconclusive, RORgamma inh inactive, Gal4-VP16 FLuc inactive, TDP1 cell CPT 29.1µM, IL-1B inflam inh inactive and TDP1 cell noCPT 12.6µM.
COC(=O)[C@H]1C[C@@H]1[C@H](NC(=O)c1cc(C)on1)c1ccccc1 was read as ELG1 DNA repair inactive, RORgamma inh inactive, Gal4-VP16 FLuc inactive, TDP1 cell CPT inactive, IL-1B inflam inh inactive and TDP1 cell noCPT inactive.
Cc1ccc(Cn2nnc(C(=O)Nc3cccc(C)c3C)c2N)cc1 was read as ELG1 DNA repair inactive, RORgamma inh inactive, Gal4-VP16 FLuc inactive, TDP1 cell CPT inconclusive, IL-1B inflam inh inactive and TDP1 cell noCPT 20.6µM.
Screening CCN1CCC2(CC1)N=C(c1ccc(F)cc1)C(=S)N2C(=O)c1ccc(C(C)(C)C)cc1 returned ELG1 DNA repair inactive, RORgamma inh 4µM, Gal4-VP16 FLuc inconclusive, TDP1 cell CPT inconclusive, IL-1B inflam inh inactive and TDP1 cell noCPT inactive.
`CC(C)CC(COCc1ccc([N+](=O)[O-])cc1)N1CCN(C(=O)c2ccc(C(F)(F)F)cc2)CCC1=O` (stereo unspecified) gave ELG1 DNA repair inconclusive, RORgamma inh inactive, Gal4-VP16 FLuc inactive, TDP1 cell CPT 18.4µM, IL-1B inflam inh inconclusive and TDP1 cell noCPT inconclusive.
For CCOc1ccccc1NC(C)C(=O)Nc1cc(C(F)(F)F)ccc1N1CCOCC1 (stereo unspecified) the results were ELG1 DNA repair inactive, RORgamma inh inactive, Gal4-VP16 FLuc inactive, TDP1 cell CPT inconclusive, IL-1B inflam inh inactive and TDP1 cell noCPT 18.4µM.
Screening CN(CC(=O)NCc1ccccc1Cl)S(=O)(=O)c1ccc2c(c1)c(=O)n(C)c(=O)n2C returned TDP1 cell CPT inactive and TDP1 cell noCPT inactive.
`COc1ccc(CNC(=O)CN2CCC(NC(=O)c3ccc(OC)cc3)CC2)cc1` gave ELG1 DNA repair inactive, RORgamma inh inactive, Gal4-VP16 FLuc inactive, TDP1 cell CPT inactive, IL-1B inflam inh inactive and TDP1 cell noCPT inactive.
`CCN(CC1COc2ccccc2O1)C(=O)CN1C(=O)NC(C)(c2ccccc2)C1=O` (stereo unspecified) gave ELG1 DNA repair inactive, TDP1 cell CPT inactive, IL-1B inflam inh inconclusive and TDP1 cell noCPT inactive.
O=S(=O)(c1ccc(Cl)cc1)c1nc(-c2cccs2)oc1SCc1ccccc1F was read as TDP1 cell CPT 16µM and TDP1 cell noCPT 23µM.
CN(C(=O)COC(=O)/C=C/c1ccccc1)C1CCS(=O)(=O)C1 (stereo unspecified) was read as TDP1 cell CPT inactive, IL-1B inflam inh inactive and TDP1 cell noCPT inactive.
COc1cc(C(=O)NC(c2ccccc2)c2ccccc2)cc(OC)c1C was read as ELG1 DNA repair inactive, RORgamma inh inactive, Gal4-VP16 FLuc inactive, TDP1 cell CPT inactive, IL-1B inflam inh inactive and TDP1 cell noCPT inconclusive.
`Cc1cc(Cl)ccc1OC(C)C(=O)Nc1ccccc1N1CCOCC1` (stereo unspecified) gave ELG1 DNA repair inactive, RORgamma inh inconclusive, Gal4-VP16 FLuc inconclusive, TDP1 cell CPT inconclusive, IL-1B inflam inh -58 and TDP1 cell noCPT inconclusive.
`COc1ccc(C2C(C#N)=C(N)N(N(C)C)C3=C2C(=O)CC(C)(C)C3)cc1OC` (stereo unspecified) gave ELG1 DNA repair inactive, RORgamma inh inactive, Gal4-VP16 FLuc inactive, TDP1 cell CPT inactive, IL-1B inflam inh inactive and TDP1 cell noCPT inactive.
`CC1=NC(=O)C(N=Nc2ccccc2)N1c1ccccc1` (stereo unspecified) gave ELG1 DNA repair inconclusive, RORgamma inh inactive, Gal4-VP16 FLuc inconclusive, TDP1 cell CPT inactive, IL-1B inflam inh inactive and TDP1 cell noCPT inactive.
`Cn1nc2c(c1C(=O)N1CCCC(C(=O)c3cc(F)ccc3F)C1)CCCC2` (stereo unspecified) gave ELG1 DNA repair inactive, RORgamma inh inconclusive, Gal4-VP16 FLuc inactive, TDP1 cell CPT 16.4µM, IL-1B inflam inh inactive and TDP1 cell noCPT inactive.
`Cc1c(Nc2c3c(c(C#N)c4nc5ccccc5n24)CCC3)c(=O)n(-c2ccccc2)n1C` gave ELG1 DNA repair inactive, RORgamma inh inactive and Gal4-VP16 FLuc inactive.
